Test results reported in PubChem BioAssay (NCI).
The panel holds about 83,000 compounds, 20% with a hit somewhere; the sample as a whole holds those more often.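 Negative percent growth values reflect cell death: -40 means 40% of the cells present at the start died, and -100 means all died.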 Calls of active or inactive are those of the source. The calls were made as follows: active = growth percent below 10; inactive = the rest.

Legend:
Test in all cases: NCI-60 one-dose screen, 48 h (100 = growth as untreated, 0 = no growth, -100 = all killed)
Settings in all cases: 10 µM unless noted
[1] = test system: HT29 colon
[2] = test system: SNB-75 CNS
[3] = test system: SNB-19 CNS
[4] = test system: U251 CNS
[5] = test system: SK-MEL-5 melanoma
[6] = test system: UACC-62 melanoma
[7] = test system: LOX IMVI melanoma
[8] = test system: SK-MEL-28 melanoma
[9] = test system: SK-MEL-2 melanoma

Measured: growth

CCC(=O)Nc1ccccc1C#C/C=C\C#Cc1ccccc1C(F)(F)F
inactive: [1] 47.9% | [2] 32.3% | [3] 66.4% | [4] 34.9% | [5] 60.2% | [6] 38.2% | [7] 56.1% | [8] 83.8% | [9] 12.4%

COc1ccc(Cn2cc3c(c2-c2ccccc2)CCc2cncnc2-3)cc1
inactive: [1] 19.7% | [2] 71.1% | [3] 62.8% | [4] 47% | [5] 55.4% | [6] 33.3% | [7] 52.3% | [8] 59.3% | [9] 28.2%

O=C(Nc1cccc2ccccc12)c1cc2c(cc1Br)OCO2
inactive: [1] 101% | [2] 57.4% | [3] 86.7% | [4] 103% | [5] 99.2% | [6] 85.5% | [7] 91% | [8] 119% | [9] 130%

CCCc1cc(=O)n2c(C(=O)Nc3ccccc3OC)c(C(=O)Nc3ccc(F)cc3)sc2n1
inactive: [1] 38.2% [30 µM] | [2] 12.8% [30 µM] | [3] 26.7% [30 µM] | [4] 14.7% [30 µM] | [5] 45.4% [30 µM] | [6] 66.6% [30 µM] | [7] 44.5% [30 µM] | [8] 68.5% [30 µM] | [9] 91.6% [30 µM]

O=C(Nc1ccc(Nc2ccncc2)cc1)c1ccc(Nc2ccnc3ccc([N+](=O)[O-])cc23)cc1[N+](=O)[O-]
inactive: [1] 103% | [2] 85.8% | [3] 29.6% | [5] 103% | [6] 91.1% | [7] 21.1% | [8] 54.6% | [9] 82.2%
active: [4] -46.1%

COc1cc(/C=C/C(=O)Nc2cccnc2Nc2cc(OC)c(OC)c(OC)c2)cc(OC)c1OC
inactive: [1] 94.3% | [2] 82.1% | [3] 96.5% | [4] 91.3% | [5] 93.6% | [6] 84.4% | [7] 101% | [8] 103% | [9] 96.4%

Cc1nc2c(O)cccc2cc1CO
inactive: [1] 99.8% | [2] 78.2% | [3] 104% | [4] 109% | [5] 98.5% | [6] 94.6% | [7] 106% | [8] 139% | [9] 122%

Cc1cc2c(cc1[N+](=O)[O-])NC(CNC(C)C)CC2 (stereo not given)
inactive: [1] 88.8% | [2] 67.7% | [3] 87% | [4] 99.2% | [5] 96.8% | [6] 98.7% | [7] 91.3% | [8] 114% | [9] 112%

COc1cc(/C=C/c2nnc(-c3cc(-c4ccccc4)n[nH]3)o2)cc(OC)c1OC
inactive: [1] 96.8% | [2] 67.4% | [3] 102% | [4] 108% | [5] 84.5% | [6] 92.9% | [7] 95.4% | [8] 87.9% | [9] 89.7%

CCN(CC)CCCCNc1c2ccccc2[n+](C)c2c1[nH]c1ccccc12
active: [1] 0.443% | [2] -49.8% | [3] -22.7% | [4] 0.218% | [5] -69.9% | [6] -69.6% | [7] -5.07% | [8] -90.4% | [9] -90.7%

CCOC(=O)C1=NN(c2ccc(Cl)cc2)C2C3N(c4ccc(Cl)cc4)N=C(C(=O)OCC)N3c3ccccc3N12 (stereo not given)
inactive: [1] 93.3% | [2] 91.1% | [3] 118% | [4] 114% | [5] 92.7% | [6] 101% | [7] 113% | [8] 108% | [9] 102%

CCOC(=O)c1c(C)nc(C)c(C(=O)OCC)c1-c1cccnc1
inactive: [1] 96.5% | [2] 81.7% | [3] 96.1% | [4] 94.1% | [5] 97.5% | [6] 105% | [7] 96.1% | [8] 119% | [9] 110%

CN(CC(=O)Nc1nc2ccccc2[nH]1)S(=O)(=O)c1ccc(Cl)cc1
inactive: [1] 64.7% | [2] 101% | [3] 92.4% | [4] 78.9% | [5] 84.1% | [6] 66.9% | [7] 64.7% | [8] 121% | [9] 53.7%

O=C(Nc1ncc([N+](=O)[O-])s1)c1cccc([N+](=O)[O-])c1
inactive: [1] 51.4% | [2] 30.3% | [3] 32.8% | [4] 52% | [7] 52.1% | [8] 56.8% | [9] 16.9%
active: [5] -14.2% | [6] 9.35%

Cc1ccc(C(C)C)cc1NC(=O)Nc1ccc([N+](=O)[O-])cc1
inactive: [1] 12.4% | [2] 40.9% | [3] 20.1% | [4] 15.4% | [5] 16.7% | [6] 11.7% | [8] 22.4%
active: [7] 5.39% | [9] -2.75%

O=C(Cn1ccnc1)NC(c1ccccc1)c1ccccc1
inactive: [1] 104% | [2] 73.4% | [3] 95.1% | [4] 101% | [5] 99.8% | [6] 89.7% | [7] 98% | [8] 98.2% | [9] 106%

CCOC(=O)/C=C(/C)Sc1cc(O)c2ccccc2c1O
inactive: [1] 79.7% | [4] 20% | [6] 36.3% | [9] 27.8%
active: [2] -83% | [3] -14.7% | [5] -99.1% | [7] -36.1% | [8] -53.9%

O=C(CSc1nnc(Nc2ccccc2)s1)NCCc1ccc(F)cc1
inactive: [1] 105% | [2] 119% | [3] 100% | [4] 105% | [5] 97.2% | [6] 90% | [7] 99.8% | [8] 134% | [9] 66.2%

CN(C)CCCN1c2nc3ccccc3cc2Sc2cc3ccccc3nc21
inactive: [9] 13%
active: [1] -88.6% | [2] 9.61% | [3] -56.1% | [4] -84% | [5] -75.9% | [6] -91.3% | [7] -100% | [8] -92.9%

O=c1cc(-c2cccnc2)oc2c1ccc1ccccc12
inactive: [1] 59% | [2] 54.4% | [3] 64.7% | [4] 48.8% | [5] 63.3% | [6] 70.3% | [7] 75.5% | [8] 69.3% | [9] 110%

CC(=O)c1cc(C(=O)c2ccc3c(c2)Sc2ccccc2N3)c2c(C)cc(C)cn12
inactive: [3] 36.5% | [4] 14.6% | [6] 23.1% | [7] 16.6% | [8] 40.4% | [9] 26.3%
active: [1] -15% | [2] -2.02% | [5] -36.5%

COc1ccc(Nc2ccnc(NCCCNc3ccnc4cc(Cl)ccc34)n2)cc1
active: [1] -56.6% | [2] -75.5% | [3] 7.11% | [4] -84.3% | [5] -98% | [6] -91.2% | [7] -80.4% | [8] -93.6% | [9] -86.4%

COc1cc2c(c(OC)c1OC)CCc1cnoc1-2
inactive: [1] 99.4% | [2] 71.7% | [3] 97% | [4] 98.7% | [5] 100% | [7] 92.1% | [8] 123% | [9] 119%

N#CCNc1ccccc1N
inactive: [1] 86.4% | [2] 77.8% | [3] 117% | [4] 97.2% | [5] 96% | [6] 95.3% | [7] 95.1% | [8] 110% | [9] 107%

O=C(/C=C/c1cccnc1)/C=C/c1cccnc1
inactive: [2] 24.7% | [3] 21.5% | [5] 21% | [9] 64.1%
active: [1] -55.2% | [4] -34.9% | [6] -69.4% | [7] -84% | [8] -78.4%

CN1COc2ccc3ccccc3c2C1
inactive: [1] 99.2% | [2] 72.1% | [3] 104% | [4] 92% | [5] 105% | [8] 98.6% | [9] 93.2%

CCOC(=O)c1c2c(c(C)n1Cc1ccc(OC)cc1)-c1nc(N)ncc1CC2
inactive: [1] 110% | [2] 103% | [3] 111% | [4] 106% | [5] 110% | [6] 87.3% | [7] 104% | [8] 112% | [9] 119%

CC12CCC3C(CCC4CC(=O)/C(=C\O)CC43C)C1CCC(=O)O2 (stereo not given)
inactive: [1] 108% | [2] 97.5% | [3] 119% | [4] 100% | [5] 113% | [6] 109% | [8] 114% | [9] 121%

CCn1c2ccccc2c2ccc(C(C)=O)cc21
inactive: [1] 95.9% | [2] 94.9% | [3] 106% | [4] 101% | [5] 94.4% | [6] 97.9% | [8] 106% | [9] 112%

Cc1nc2cc(NC(=O)CN3CCN(CCN4C(=O)c5cccc6cccc(c56)C4=O)CC3)ccc2s1
inactive: [1] 33.6% | [2] 57.1% | [3] 44.7% | [4] 43.4% | [5] 39.4% | [6] 62.5% | [7] 39.9% | [8] 86.4% | [9] 73%
